# Inconclusive results are not listed. A call without a number means that no potency is given here. Unmarked numbers belong to inactive results. Calls of active or inactive are those of the source. Calls follow the shape of the dose curve; as a rule, active = well fitted curve in the direction sought with a large enough effect; inconclusive = small, poorly fitted or top-dose-only effect, or another doubt; inactive = no such curve, though single readings can be large; an effect the other way counts as inactive or inconclusive. Where a SMILES comes first, the peptide text is derived from it. [ ]: non-standard residue; d: D form.
# How the values were obtained:
# [1] = P-glycoprotein substrates identified in KB-3-1 adenocarcinoma cell line, qHTS therapeutic library screen (AID 1346986); also: nearly all actives have a fitted effect of over 60% in size;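 also: potency is for cytotoxicity meaning loss of cell viability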
# In short: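 Counter-screen: cherry-picked hits retested in the KB pair and in HEK-293 pcDNA/MDR-19 cells ± tariquidar. Primary screen used 72 h CellTiter-Glo viability in KB-3-1 and KB-8-5-11.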
# [2] = P-glycoprotein substrates identified in KB-8-5-11 adenocarcinoma cell line, qHTS therapeutic library screen (AID 1346987); also: nearly all actives have a fitted effect of over 65% in size; as to activity change, negative = cytotoxicity: series mostly up to about 44 µM
# In short: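 KB-8-5-11: colchicine-selected sub-line of KB-3-1 over-expressing P-gp; assay medium lacked colchicine. 72 h drug exposure at 37 degree C, CellTiter-Glo.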
# Potency is read from the fitted curve at half-maximal effect.
smiles,measurement,setting,value
CC(C)CC(=O)O[C@@H]1OC=C(CO[C@@H]2O[C@H](CO[C@@H]3O[C@H](CO)[C@@H](O)[C@H](O)[C@H]3O)[C@@H](O)[C@H](O)[C@H]2O)[C@H]2C[C@H](O)[C@@H](CO)[C@@H]12,Potency,[1],inactive
same,Potency,[2],inactive
C=Cc1cc(O)cc2nc(-c3ccc(O)c(F)c3)oc12,Potency,[1],inactive
same,Potency,[2],inactive
O=C(O[C@@H]1O[C@H](CO)[C@@H](O)[C@H](O)[C@H]1O)c1c(O)cc(O)cc1/C=C/c1ccccc1,Potency,[1],inactive
same,Potency,[2],inactive
CN1C(=O)c2ccccc2-n2c(nc3ccccc3c2=O)[C@@]12O[C@H]2c1ccccc1,Potency,[1],inactive
same,Potency,[2],inactive
CC(=O)O[C@H]1C[C@@H]2[C@]3(CC[C@]4(C)[C@@H](C5(C)CCC(C(C)(C)O)O5)[C@@H](O)C[C@@]24C)C[C@@]32CC[C@H](O[C@@H]3OC[C@@H](O)[C@H](O)[C@H]3O)C(C)(C)[C@H]12 (stereo partly specified),Potency,[1],inactive
same,Potency,[2],inactive
CC(=O)Oc1cc2c(s1)CCN([C@H](C(=O)C1CC1)c1ccccc1F)C2,Potency,[1],inactive
same,Potency,[2],inactive
Cc1nc2c(-c3cnc(N)nc3)nc(N3CCOCC3)nc2n1C(C)C,Potency,[1],259 nM (active)
same,Potency,[2],259 nM (active)
C[C@@H]1O[C@@H](O[C@H]2[C@H](O[C@H]3[C@H](O[C@H]4CC[C@@]5(C)C(CC[C@]6(C)C5CC=C5[C@@H]7CC(C)(C(=O)O)C[C@@H](O)[C@]7(C)CC[C@]56C)[C@@]4(C)CO)O[C@H](C(=O)O)[C@@H](O)[C@@H]3O)O[C@H](CO)[C@H](O)[C@@H]2O)[C@H](O)[C@H](O)[C@H]1O (stereo partly specified),outcome,[1],inactive [at 9.29 µM]
same,"activity change, negative = cytotoxicity",[2],7.09% [at 9.29 µM]
Cc1c(N2C(=O)c3ccc(C(=O)O)cc3C2=O)c(=O)n(-c2ccccc2)n1C,Potency,[1],inactive
same,Potency,[2],inactive
COC(=O)C1(Cc2ccc(O)cc2)OC(=O)C(OC)=C1c1ccc(O)cc1 (stereo unspecified),Potency,[1],inactive
same,Potency,[2],inactive
CC(c1c[nH]c2ccccc12)C(O)C(=O)O (stereo unspecified),Potency,[1],inactive
same,Potency,[2],inactive
CC1CCC23COC(=O)C2=CC(O)CC3C1(C)CCC1=CC(=O)OC1O (stereo unspecified),Potency,[1],inactive
same,Potency,[2],inactive
CC(=O)OC(CSC1CCC(=O)OC(C)CCC(=O)C1)C(=O)O (stereo unspecified),Potency,[1],inactive
same,Potency,[2],inactive
COc1cc(-c2cccc(O)c2)cc2c1OCO2,Potency,[1],inactive
same,Potency,[2],inactive
CC1=CCC2C(C)(CO)CCCC2(CO)C1CO (stereo unspecified),Potency,[1],inactive
same,Potency,[2],inactive
COc1cccc(-c2ccc([C@@H](Oc3cc(-c4ccc(C[C@H](N)C(=O)O)cc4)nc(N)n3)C(F)(F)F)cc2)c1,Potency,[1],inactive
same,Potency,[2],inactive
CC1=CCC2C(C)(CO)CCCC2(C)C1CC12OC1C(O)C(CO)=CC2O (stereo unspecified),Potency,[1],inactive
same,Potency,[2],inactive
COc1ccc2c(c1)O[C@H](O[C@@H]1O[C@H](CO)[C@@H](O)[C@H](O)[C@H]1O)C(=O)N2,Potency,[1],inactive
same,Potency,[2],inactive
CC(=O)N[C@H](Cc1ccc(O)cc1)C(=O)N[C@H](CCCN=C(N)N)C(=O)N[C@H](Cc1ccccc1)C(N)=O (Ac-[dY]-[dR]-[dF]-NH2),Potency,[1],inactive
same,Potency,[2],inactive
COc1c(C)c2c(c(O)c1C/C=C(\C)CC/C=C(\C)CCC(=O)O)C(=O)OC2,Potency,[1],inactive
same,Potency,[2],inactive
C[C@@H]1C[C@H]2[C@@H]3CCC4=CC(=O)C=C[C@]4(C)[C@@]3(F)[C@@H](O)C[C@]2(C)[C@@]1(O)C(=O)COP(=O)(O)O,Potency,[1],inactive
same,Potency,[2],inactive
C[C@H]1CC[C@@]2(OC1)O[C@H]1CC3C4CC=C5C[C@H](O)C[C@@H](O[C@@H]6O[C@@H](C)[C@H](O)[C@@H](O)[C@H]6O[C@@H]6O[C@@H](C)[C@H](O)[C@@H](O)[C@H]6O)[C@]5(C)C4CC[C@]3(C)[C@H]1[C@@H]2C (stereo partly specified),Potency,[1],inactive
same,Potency,[2],inactive
CC1(C)CCC2(C(=O)OC3OC(COC4OC(CO)C(O)C(O)C4O)C(O)C(O)C3O)CCC3(C)C(=CCC4C5(C)CCC(O)C(C)(C(=O)O)C5CCC43C)C2C1O (stereo unspecified),outcome,[1],inactive [at 9.29 µM]
same,outcome,[2],inactive [at 9.29 µM]

# From PubChem BioAssay (NCATS)
